Sampled rows, rich in hits. Any-hit rate of the full collection: about 6.7%.
Mtb FBA inh – inhibits M. tuberculosis FBA enzyme; 360,000 tested, 2.3% active; inhibition, % at 1 µM; purified M. tuberculosis FBA, fluorescence read-out; AID 588726; in the data active = inhibition above about 27%;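 note: 0% = vehicle and 100% = reference inhibitor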
Autofluor counter – flagged as autofluorescent in microsphere protease counterscreen. fluorescence intensity (concentration not given with the values). 360,000 tested, 3.1% active. compound autofluorescence counterscreen, microsphere flow cytometry; stronger effect = higher value. AID 624483; in the data active = fluorescence intensity above about 16000; inconclusive = no clear call, values can overlap the other calls
GDH-TPI inh – GDH-TPI coupled enzyme inhibition counter-screen. GDH-TPI coupled enzyme counterscreen, NADH absorbance. AID 588335. inhibition, % at 4.8 µM. 360,000 tested, 1.2% active; in the data active = inhibition above about 30%;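 note: 0% = DMSO wells and 100% = wells lacking the enzyme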
BoNT A protease – inhibitors of Botulinum neurotoxin A light chain protease. multiplex microsphere protease substrate cleavage, flow cytometry. inhibition, % at 10 µM. 360,000 tested, 0.17% active. AID 588499; note: plate controls were buffer without enzyme for full effect and enzyme alone for no effect
BoNT F protease – blocks Botulinum neurotoxin F light chain protease. Multiplex microsphere protease cleavage assay, flow cytometry. inhibition, % at 10 µM. 360,000 tested, 0.22% active. AID 588497; in the data active = inhibition above about 35%, passing the limit was not always enough; inconclusive = no clear call, values can overlap the other calls; note: plate controls were buffer without enzyme for full effect and enzyme alone for no effect
Anthrax LF prot – blocks Bacillus anthracis lethal factor protease; P15917; multiplex microsphere protease cleavage assay, LF; inhibition, % at 10 µM; 360,000 tested, 0.12% active; note: plate controls were buffer without enzyme for full effect and enzyme alone for no effect
Target sequence (P15917 whole entry, looked up): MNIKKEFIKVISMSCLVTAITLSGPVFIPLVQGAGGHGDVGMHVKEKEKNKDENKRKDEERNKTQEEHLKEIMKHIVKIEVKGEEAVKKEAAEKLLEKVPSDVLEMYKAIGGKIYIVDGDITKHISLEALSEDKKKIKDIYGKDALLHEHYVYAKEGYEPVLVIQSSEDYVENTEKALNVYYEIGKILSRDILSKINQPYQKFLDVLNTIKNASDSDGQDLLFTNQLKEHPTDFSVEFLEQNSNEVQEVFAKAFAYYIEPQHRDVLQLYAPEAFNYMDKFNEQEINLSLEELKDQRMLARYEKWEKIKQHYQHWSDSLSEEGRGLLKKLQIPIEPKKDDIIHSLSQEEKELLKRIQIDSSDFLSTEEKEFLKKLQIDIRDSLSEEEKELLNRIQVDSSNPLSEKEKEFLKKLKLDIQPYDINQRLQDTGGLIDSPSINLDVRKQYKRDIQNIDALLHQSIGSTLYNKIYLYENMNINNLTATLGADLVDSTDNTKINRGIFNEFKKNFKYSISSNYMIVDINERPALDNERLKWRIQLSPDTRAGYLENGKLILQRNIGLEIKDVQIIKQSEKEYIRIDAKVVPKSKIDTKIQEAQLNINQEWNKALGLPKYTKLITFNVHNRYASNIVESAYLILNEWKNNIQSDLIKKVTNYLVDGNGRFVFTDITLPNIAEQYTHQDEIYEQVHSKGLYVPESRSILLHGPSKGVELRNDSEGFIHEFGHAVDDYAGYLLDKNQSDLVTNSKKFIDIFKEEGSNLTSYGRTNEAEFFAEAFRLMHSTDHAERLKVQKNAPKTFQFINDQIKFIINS
* hit, by the source's call; ? = inconclusive; . = no result given; + = active, no number. Cut-off read from the data, not from the text of the source, unless noted: active = inhibition above about 30%; inconclusive = no clear call, values can overlap the other calls; inactive = below that.

SMILES | Mtb FBA inh | Autofluor counter | GDH-TPI inh | BoNT A protease | BoNT F protease | Anthrax LF prot
CNc1c([N+](=O)[O-])cnn1-c1ccccc1Cl | 0 | 23635* | 18 | 0 | 0 | -1
CCCNC(=O)c1cc(SC)ccc1Cl | 4 | 20823* | 3 | 8 | 7 | -9
COc1ccc(CNc2oc(C)nc2C#N)cc1 | -5 | 20862* | 1 | ? | -4 | 1
CCN(CC)N=Nc1[nH]nc2nc(C)cc(C)c12 | -9 | 3100 | 32* | 0 | -8 | 1
Cn1cc(S(=O)(=O)N2CCc3ccccc32)cc1C(=O)NC1CCCCC1 | 2 | 5570 | 9 | -1 | -10 | -5
Cc1nc(C)c(C(=O)N/N=C/c2c[nH]c3ccccc23)s1 | -1 | 4323 | 24 | -2 | -6 | 2
COc1cc(C#Cc2c(C=O)n(C)c3ccccc23)cc(OC)c1 | 6 | 3017 | 15 | 27 | 11 | 28
CCOC(=O)c1c(C)c(C(=O)NCCc2ccccc2)c(C)n1C | 3 | 2713 | 3 | 0 | -3 | 2
Cc1cc(NC(=O)CSc2nnc(CNc3ccc(F)cc3)n2C2CCCCC2)no1 | 3 | 23158* | -5 | 0 | 1 | -2
O=C(O)c1cccc2c1-c1ccc(Cl)cc1C2 | -1 | 3852 | -9 | 0 | -3 | -8
O=C(O)C1C(c2ccccc2)C(C(=O)OCc2ccco2)C1c1ccccc1 (stereo unspecified) | -2 | 23151* | 3 | -1 | -1 | -1
O=C1/C(=C/c2ccc(F)cc2)SC(=S)N1Nc1ncc(C(F)(F)F)cc1Cl | -6 | 3315 | 19 | 2 | -12 | -4
O=C(c1ccc(Br)o1)N(Cc1ccccc1)c1ccccn1 | 1 | 19550* | 3 | ? | 6 | -1
CCC(=O)NCc1c(Cl)cccc1-n1cccc1 | 1 | 19934* | -10 | 6 | 10 | -11
S=C(c1ccc(-c2ccc(Cl)c(Cl)c2)o1)N1CCOCC1 | -2 | 10537 | 18 | 4 | -5 | 6
CCOC(=O)c1c(NC(C)=O)sc2c1CCC(C=NCCCN(CC)CC)=C2Sc1ccccc1 | 5 | 4169 | 7 | 68* | -24 | 31*
O=C(NC1CCCC1)c1cnn2c(C(F)(F)F)cc(-c3ccco3)nc12 | 6 | 20185* | 6 | 2 | 2 | -1
COc1cc(/C=N\Nc2nc3ccccc3[nH]2)cc(OC)c1OC | 2 | 3376 | 36* | -1 | -26 | -2
CCSc1nnc(NC(=O)c2cccc(S(=O)(=O)N(C)c3ccccc3)c2)s1 | 5 | 1998 | 13 | -1 | -13 | 0
Nc1nonc1C(=O)NCCNCc1cc(Br)ccc1OCc1ccc(F)cc1 | -3 | 19634* | -1 | ? | -14 | -9
CCCCCCOC(=O)c1ccccc1N | 5 | 4592 | 10 | 0 | -15 | -4
COc1ccc(-c2noc(CCC(=O)NCCCN3CCN(c4ccc(F)cc4)CC3)n2)cc1 | 1 | 2681 | 1 | 0 | -3 | -3
CCOC(=O)c1c(NC(=O)C2CC(Cl)=CCC2C(=O)O)sc2c1CCCCC2 (stereo unspecified) | 2 | 5690 | 4 | 0 | -1 | -8
Cc1ccc(-c2nc3ccc(Cl)cn3c2Cc2cccc(F)c2)cc1 | 6 | 8165 | . | 1 | 7 | 3
Cc1cc(C)nc(N2CCCC(C(=O)Nc3nc4ccc(S(C)(=O)=O)cc4s3)C2)n1 (stereo unspecified) | 5 | 22009* | 7 | 2 | 1 | 1
SMILES | Mtb FBA inh | Autofluor counter | GDH-TPI inh | BoNT A protease | BoNT F protease | Anthrax LF prot
Nc1ccc(C(=O)N/N=C2\CCCc3c2[nH]c2ccccc32)cc1 | 12 | 9925 | 62* | -1 | -8 | -4
O=C(O)C1Nc2ccc(Br)cc2C2C=CCC12 (stereo unspecified) | -2 | . | -3 | . | . | .
CC1(C)CC(=O)C=C(Nc2ccccn2)C1 | -3 | 21302* | 16 | ? | 0 | -1
Cc1ccc(C(=O)NC2CCCc3ccccc32)o1 (stereo unspecified) | -2 | 22743* | -10 | -1 | 0 | -5
CNc1sc(C(=O)c2cccs2)c(N)c1-c1nc2ccccc2s1 | -1 | 2925 | 17 | 6 | -38 | 11
O=C(c1ccccc1[N+](=O)[O-])N1CCN(c2ccc(N3CCOCC3)nn2)CC1 | 3 | ? | -1 | -4 | ? | 2
O=C(Nc1nccs1)C(NS(=O)(=O)c1ccc(Br)s1)c1ccccc1 (stereo unspecified) | 4 | 2707 | 8 | 0 | 0 | 3
CCCCc1cc(=O)oc2c3c(cc(OCC(=O)N4CCC[C@H]4C(=O)O)c12)OC(C)(C)CC3 | + | 5746 | 27 | 0 | 6 | -11
COCCn1c(-c2ccc(OC(F)(F)C(F)C(F)(F)F)cc2)nc2c1c(=O)[nH]c(=O)n2CC(C)C (stereo unspecified) | 12 | ? | -7 | 0 | -9 | 4
Cc1cc(Br)ccc1NC(=O)CCS(=O)(=O)c1cccc2nonc12 | 1 | 5997 | 6 | -1 | -5 | -2
CN(CCNC(=O)c1ccc(CS(=O)(=O)c2c(Cl)cccc2Cl)o1)CCc1ccccc1 | 0 | 6691 | 1 | -2 | -9 | -4
C=CCn1cc(C(=O)OC)c(=O)c2cc(S(=O)(=O)N3CCC(C)CC3)ccc21 | 2 | 8113 | 32* | 1 | 2 | 3
Cc1ccc(NS(=O)(=O)c2ccc(CCC(=O)NC3CC3)cc2)cc1 | 2 | 23092* | 4 | 1 | 2 | -2
Nc1nnc(-c2ccccc2Cl)s1 | 13 | 4436 | 2 | -1 | -4 | -3
COc1ccc(CCn2c(=N)c(C(=O)NC3CCCC3)cc3c(=O)n4ccccc4nc32)cc1 | -5 | 6121 | -2 | 1 | 1 | 1
CCCc1n(CC(O)COC2CCCCC2)c2ccccc2[n+]1C (stereo unspecified) | 3 | 4119 | -1 | 0 | -6 | 0
COc1ccccc1-c1cc(C(F)(F)F)nc(N2CCN(c3ccccc3)CC2)n1 | 28* | 12698 | -1 | -5 | -22 | -5
O=C(O)CSc1nnc(C2COc3ccccc3O2)n1-c1ccccc1 (stereo unspecified) | 1 | 19815* | -8 | 1 | 3 | -2
COc1ccc(Nc2nc(C(=O)NCCCN3CCOCC3)cs2)cc1 | -1 | 16850* | 10 | -1 | -3 | 0
S=C1SCN(Cc2cccnc2)CN1Cc1ccccc1 | -2 | 4192 | 7 | 0 | -12 | -3
COc1ccc(N2CCN(CCCNC(=O)C3(S(=O)(=O)c4ccc(Cl)cc4)CC3)CC2)cc1 | -1 | 26083* | 7 | ? | -16 | -7
COc1ccc(NC(=O)COC(=O)c2ccc(OCc3c(C)noc3C)cc2)cc1OC | 0 | 21341* | -12 | -1 | -1 | 2
C=CCOc1cccc(C2C(C(=O)c3cccs3)=C(O)C(=O)N2Cc2cccnc2)c1 (stereo unspecified) | -3 | 4301 | 3 | 0 | -2 | -5
Cc1cc(C)nc(N2CCC(C(=O)Nc3cccc(C(F)(F)F)c3)CC2)n1 | 2 | 17064* | 12 | -1 | -1 | 0
COc1cccc(-c2nc3ccccc3c(=O)o2)c1 | 2 | ? | -5 | 0 | -9 | 4

Compound activity as filed in PubChem.
